# Screening results as filed in PubChem BioAssay.
# GPR151 activ = activators of human GPR151, primary screen, cell-based, PathHunter beta-arrestin, luminescence | G-protein coupled receptor 151 (Homo sapiens), Q8TDV0 | PathHunter beta-arrestin GPR151 cells | activation, % at 11.2 µM | 1% of 650,000 active | AID 1508602, 2020; in the data active means activation above about 4.9%
# MITF inh = MITF inhibitors, primary screen, biochemical, AlphaScreen, human; Microphthalmia-associated transcription factor (Homo sapiens), O75030; AlphaScreen MITF homodimerization, bead proximity signal; 0.91% of 650,000 active; inhibition, % at 2.6 µM; in the data active means inhibition above about 50%
# Target sequence (O75030 whole entry, looked up): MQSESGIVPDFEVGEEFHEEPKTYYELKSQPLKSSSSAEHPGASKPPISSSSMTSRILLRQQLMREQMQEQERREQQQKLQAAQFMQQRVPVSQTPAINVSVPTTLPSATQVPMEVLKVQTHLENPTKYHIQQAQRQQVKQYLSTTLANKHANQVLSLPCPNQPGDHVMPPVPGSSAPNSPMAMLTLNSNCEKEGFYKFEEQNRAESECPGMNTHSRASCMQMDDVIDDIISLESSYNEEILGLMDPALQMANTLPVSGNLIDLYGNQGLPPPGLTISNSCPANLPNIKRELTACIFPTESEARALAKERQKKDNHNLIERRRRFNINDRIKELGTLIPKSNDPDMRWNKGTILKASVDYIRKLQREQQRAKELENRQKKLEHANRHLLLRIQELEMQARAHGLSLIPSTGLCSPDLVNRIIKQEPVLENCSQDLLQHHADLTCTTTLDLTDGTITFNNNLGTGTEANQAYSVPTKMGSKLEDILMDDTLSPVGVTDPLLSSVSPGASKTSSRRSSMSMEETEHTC
# TEAD-YAP inh = TEAD-YAP interaction inhibition, primary screen, TEAD-YAP interaction inhibitor project, luminescence, HEK-TIYL cells. TEAD-Gal4/YAP UAS-luciferase luminescence. inhibition, % at 9.12 µM. 1.4% of 640,000 active; in the data active means inhibition above about 32%
# FBW7 act = FBW7 E3 ligase activators, primary screen, biochemical, AlphaScreen, human. F-box/WD repeat-containing protein 7 (Homo sapiens), Q969H0. AlphaScreen FBW7–phospho-cyclin E peptide binding, activator screen. normalized activity (activation), % at 26.1 µM. 0.13% of 650,000 active. AID 1259310, 2017; in the data active means normalized activity above about 1.9%;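 further: purified mutant Fbw7 with reduced substrate affinity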
# GPR151 confirm = GPR151 activators, triplicate retest, confirmation, cell-based, PathHunter beta-arrestin, luminescence. shares compounds with GPR151 activ. GPR151 PathHunter beta-arrestin cells, 90 min; % of EA-reagent control over plate median. activation, % at 11.2 µM. 6,700 tested, under 10 active;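 active means mean percent activation across replicates above the confirmation screen cutoff of 4.91%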
# GPR119 ag = GPR119 activators in beta-arrestin cells, counter-screen for GPR151 activator project, cell-based, PathHunter beta-arrestin, luminescence, triplicate | activation, % at 11.2 µM | shares compounds with GPR151 activ | AID 1508611, 2020 | 90 min; 0 = compound-well median, 100 = enzyme-acceptor control | 0.3% of 6,700 active;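 active means mean percent activation in the counterscreen above 29.09%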;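 further: counterscreen on off-target GPR119 to flag nonselective hits from the GPR151 activator screen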
# Hits are given with their value; – = inactive; · = no result given; ! = not confirmed by another sample. Only some compounds are listed: those with a hit (about 3.5% of all), similar ones and a draw of the others.
SMILES,GPR151 activ,MITF inh,TEAD-YAP inh,FBW7 act,GPR151 confirm,GPR119 ag
O=C(NNS(=O)(=O)c1ccc(Br)cc1)c1ccccc1,5.4,–,–,–,–,–
Cc1c(C(=O)Nc2ccc3oc(-c4ccncc4)nc3c2)cccc1[N+](=O)[O-],–,–,–,–,·,·
Cc1oc2cc(OC(=O)C(C)(C)C)ccc2c(=O)c1-c1nc2ccccc2s1,–,–,–,–,·,·
CCOc1ccc(/C=C2/N=C(c3cncc(Br)c3)OC2=O)cc1,5.0,–,–,–,–,–
Cc1ccc(NC(=O)c2ccccc2Cl)cc1C,–,–,–,–,·,·
C/C(=N\NC(=O)c1cc(-c2ccccc2Cl)n[nH]1)c1ccc(O)cc1,–,–,–,–,·,·
O=C(c1ccsc1)N1CCc2ccc(NC(=O)C3(c4ccccc4)CC3)cc2C1,5.9,–,–,–,–,–
CC(=O)Nc1cccc(-c2cnc3ccc(NC4CCOCC4)nn23)c1,4.9,–,–,–,–,–
CCOc1ncccc1C(=O)NC1(C)CCS(=O)(=O)C1 (configuration not stated),6.2,–,–,–,–,–
CCC(Oc1ccccc1)c1nnc(NC(=O)Cc2ccccc2)s1 (configuration not stated),27.9,–,–,–,–,–
CC1CCN(Cc2ccc([N+](=O)[O-])cc2)CC1,–,–,–,–,·,·
O=C(c1ccc(N2CCCC2=O)cc1)N1CCN(c2ccccn2)CC1,–,–,–,–,·,·
OCc1cccc(-c2cnc3c(NCc4cccs4)nccn23)c1,–,–,–,–,·,·
O=C(Nc1ccc2c(c1)OCO2)c1cccc(Nc2ccc3ncccc3c2)n1,6.3,–,–,–,–,–
O=C1C2C(c3ccccc3)OC3(C(=O)c4ccccc4C3=O)C2C(=O)N1CCc1ccc(F)cc1 (configuration not stated),7.5,–,–,–,–,–
c1ccc(CN2CCC(Nc3ccnc(N4CCN(c5ccccn5)CC4)n3)CC2)cc1,–,–,–,–,·,·
COc1ccc(NC(=O)CCCCCn2c(SCC(=O)Nc3ccccc3OC)nc3ccsc3c2=O)cc1,–,–,–,–,·,·
COc1ccc2oc(=O)c(C(=O)Nc3cccc(Cl)c3)cc2c1,–,–,–,–,·,·
CC(=O)COc1cc2c(C)cc(=O)oc2cc1Cl,5.6,–,–,–,–,–
CC(C)N(C)c1nc(N)c(C#N)c(C(C#N)Cc2ccccc2)c1C#N (configuration not stated),–,–,–,–,·,·
O=c1c2ccccc2nc(SCc2cccc(Br)c2)n1CCc1ccccc1,–,–,–,–,·,·
COc1ccc(C(=O)/C=C/c2ccc(Br)o2)c(OC)c1,–,–,–,–,·,·
CC(=O)N1CCOc2cc(S(=O)(=O)N3CCC(Cc4ccccc4)CC3)c(C)cc21,5.0,–,–,–,–,–
CN1C(=O)/C(=C2\SC(=S)N(c3ccc(C(=O)O)cc3)C2=O)c2ccccc21,5.6,–,–,–,–,–
OCCC1CN(Cc2c(F)ccc(F)c2F)CCN1Cc1ccsc1 (configuration not stated),–,–,–,–,·,·
SMILES,GPR151 activ,MITF inh,TEAD-YAP inh,FBW7 act,GPR151 confirm,GPR119 ag
CNC(=O)c1ccc(OC)c(S(=O)(=O)N2CCC(C)CC2)c1,5.4,–,–,–,–,–
Nn1c(SCC(=O)Nc2ccc(OCc3ccccc3)cc2)nnc1-c1ccccc1,–,–,–,–,·,·
CC1CCN(C(=O)c2ccc(S(=O)(=O)c3ccccc3)cc2)CC1,–,–,–,–,·,·
O=C(O)c1ccc2c(=O)[nH]c3c(C(=O)N4CCCC4)sc(=S)n3c2c1,–,–,–,–,·,·
C/C=C/C(=O)N(CC)c1ccccc1C,6.1!,–,–,–,–,–
N=c1sc2c(n1CC(=O)c1ccc(I)cc1)CCCC2,–,–,–,–,·,·
COCCCNC(=O)C1CCN(c2nc(C)cc(OC)n2)CC1,–,–,–,–,·,·
N=S(=NS(=O)(=O)c1ccccc1)(c1ccccc1)c1ccccc1,–,–,–,–,·,·
CC1CCN(Cc2nnnn2CC(=O)N2CCCC2c2nccs2)CC1 (configuration not stated),–,–,–,–,·,·
Nc1ccn([C@@H]2O[C@H](CO)[C@@H](O)C2(F)F)c(=O)n1,8.7!,–,–,–,–,–
O=C(CCc1ccccc1)Nc1ccccc1C(=O)NCc1ccccc1,8.0,–,–,–,–,–
O=C(Nc1cccc(Cl)c1)c1ccc(F)c(S(=O)(=O)NCCc2ccccc2)c1,–,–,–,–,·,·
NC(=O)c1ccc(-c2cccc(C(=O)NCCc3ccc(O)cc3)n2)cc1,5.4,–,–,–,–,–
O=C(c1ccc(OCCN2CCCCC2)cc1)c1c(-c2ccc(O)cc2)sc2cc(O)ccc12,5.0!,–,–,–,–,–
CN(C)CCNc1cc(-c2cccc(C(F)(F)F)c2)nc(-c2ccncc2)n1,–,–,–,–,·,·
O=C(CSc1nc2ccccc2o1)Nc1ccccc1C(F)(F)F,5.2,–,–,–,–,–
O=C(CSc1cn(CCNC(=O)c2ccc(F)cc2)c2ccccc12)NCC1CCCO1 (configuration not stated),–,–,–,–,·,·
CCC(CC)C(=O)Nc1c2c(nn1-c1ccc(OC)cc1)CS(=O)(=O)C2,7.4,–,–,–,–,–
CC(=O)c1cn(CC(=O)Nc2ccccc2)c2ccccc12,–,–,–,–,·,·
CCOC(=O)CNC(=O)CSc1nnc(NC(=O)C(C)(C)C)s1,5.2,–,–,–,–,–
CCN(CC)C(=O)C1CCCN(c2nc(NCCOc3ccccc3)c3ncn(-c4ccsc4)c3n2)C1 (configuration not stated),–,–,–,–,·,·
Cc1ccccc1Cc1c(C)nc2nc(SCC(=O)N3CCC(C)CC3)nn2c1C,–,–,–,–,·,·
O=C1OC(c2ccc(-c3ccccc3)cc2)=N/C1=C\c1cccnc1,14,–,–,–,–,–
O=C1CCCN1CCCNc1nc(Nc2ccccn2)nc2c1ncn2-c1ccccc1,–,–,–,–,·,·
C=CCc1cccc(/C=N/NC(=O)CCCO)c1O,–,–,–,–,·,·
Cc1cc(=O)oc2cc(OC3CCCCC3=O)ccc12 (configuration not stated),–,–,–,–,·,·
